Measured values from PubChem BioAssay (NCI).
“And” between values parts separate entries of the source, which are not always exact repeats. Equal entries are not always repeated. This is part of a sample that, as a whole, favours compounds with a hit. Of some 83,000 tested, about 20% had one in any assay.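 In brief: 96-well plates, 48 h treatment, single concentration, percent growth endpoint.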 Unmarked numbers belong to inactive results. The source made the active and inactive calls. How the source made its calls: active means growth percent below 10; inactive means the rest. Starred links: 1 amine or outer side, 2 acyl side, 3 side chain; linkers in the order of their positions; H or OH if unused. Positions of bridges follow the written chain, without caps; N, C: chain ends. Non-standard residues stand in square brackets, D forms with d. Residues, ends and D or L forms follow the SMILES beside them. Chains are numbered I, II in the order given. Actinocin(9to1) = Cc1c2oc3c(C)ccc(C(=O)[*:1])c3nc-2c(C(=O)[*:2])c(N)c1=O; aThr = C[C@H](O)[C@H](N)C(=O)O; NMeV = CN[C@H](C(=O)O)C(C)C; Sar = CNCC(=O)O

Each compound was assayed on NCI-H226 lung (assay: NCI-60 one-dose screen, 48 h (100 = growth as untreated, 0 = no growth, -100 = all killed)). Conditions: 10 µM.
For `CN(C)CCC(=O)c1c[nH]c2ccccc12`, the growth was 105%. For `N#C/C(=C1C=C/C(=N\O)C(Cl)=C\1)c1ccccc1`, the growth was 87.8%. `S=c1[nH]nc(Cc2ccccc2)c(=S)[nH]1` showed a growth of 103%. `Cc1cnc(/C=N\NC(N)=S)c2cccc(N)c12` was tested, and the growth was 4.78% (active). Compound `CCCCCCCCCCCCCCCCCN` has a growth of 111%. `Cc1cc(NCCCN(C)C)c2ccc3c(ccc4c(NCCCN(C)C)cc(C)nc43)c2n1` was tested, and the growth was -56.6% (active). For `COc1cc(C(C)(C)C)cc(OC)c1C(O)(c1c(OC)cc(C(C)(C)C)cc1OC)c1c(OC)cc(C(C)(C)C)cc1OC`, the growth was -65.7% (active). In the case of `O=c1[nH]cc(F)c(=O)[nH]1`, the growth is reported as 85.2% and 94.1%. `Nc1ccc2cc(Br)c3ccccc3c2c1` showed a growth of 59.4%. With `BrC/C=C/C[P+](c1ccccc1)(c1ccccc1)c1ccccc1` the growth was 76.2%. Compound `O=C(/C(=C/c1ccccc1)CBr)c1ccccc1` has a growth of 93%. With `Cc1c2oc3c(C)ccc(C(=O)N[C@@H]4C(=O)N[C@H](C(C)C)C(=O)N5CCC[C@H]5C(=O)N(C)CC(=O)N(C)[C@@H](C(C)C)C(=O)O[C@H]4C)c3nc-2c(C(=O)N[C@@H]2C(=O)N[C@H](C(C)C)C(=O)N3CCC[C@H]3C(=O)N(C)CC(=O)N(C)[C@@H](C(C)C)C(=O)O[C@H]2C)c(N)c1=O` (I: [aThr][dV]P[Sar][NMeV] / II: [aThr][dV]P[Sar][NMeV]; ester I:1-I:C, II:1-II:C; linker I:N-II:N via Actinocin(9to1)) the growth was -12.4% (active). For `CSc1ccc2c(c1)C(N1CCN(C)CC1)Cc1ccccc1S2` (configuration not stated), the growth was 55.3%. `CN1CCN(c2ccc3nc(-c4ccc5nc(-c6ccc(O)cc6)[nH]c5c4)[nH]c3c2)CC1` gave a growth of 88.5%.

What follows are compounds tested on NCI-H322M lung in the same assay as above. Conditions: 10 µM.
`CN(C)CCC(=O)c1c[nH]c2ccccc12` was tested, and the growth was 94%. In the case of `N#C/C(=C1C=C/C(=N\O)C(Cl)=C\1)c1ccccc1`, the growth is reported as 55.3%. `S=c1[nH]nc(Cc2ccccc2)c(=S)[nH]1` was tested, and the growth was 97.7%. With `Cc1cnc(/C=N\NC(N)=S)c2cccc(N)c12` the growth was -21.9% (active). In the case of `CCCCCCCCCCCCCCCCCN`, the growth is reported as 110%. For `Cc1cc(NCCCN(C)C)c2ccc3c(ccc4c(NCCCN(C)C)cc(C)nc43)c2n1`, the growth was -40.7% (active). For `COc1cc(C(C)(C)C)cc(OC)c1C(O)(c1c(OC)cc(C(C)(C)C)cc1OC)c1c(OC)cc(C(C)(C)C)cc1OC`, the growth was -68.6% (active). In the case of `O=c1[nH]cc(F)c(=O)[nH]1`, the growth is reported as 62.5% and 58.5%. For `Nc1ccc2cc(Br)c3ccccc3c2c1`, the growth was 64.7%. With `BrC/C=C/C[P+](c1ccccc1)(c1ccccc1)c1ccccc1` the growth was 96.5%. With `O=C(/C(=C/c1ccccc1)CBr)c1ccccc1` the growth was 90.4%. In the case of `Cc1c2oc3c(C)ccc(C(=O)N[C@@H]4C(=O)N[C@H](C(C)C)C(=O)N5CCC[C@H]5C(=O)N(C)CC(=O)N(C)[C@@H](C(C)C)C(=O)O[C@H]4C)c3nc-2c(C(=O)N[C@@H]2C(=O)N[C@H](C(C)C)C(=O)N3CCC[C@H]3C(=O)N(C)CC(=O)N(C)[C@@H](C(C)C)C(=O)O[C@H]2C)c(N)c1=O` (I: [aThr][dV]P[Sar][NMeV] / II: [aThr][dV]P[Sar][NMeV]; ester I:1-I:C, II:1-II:C; linker I:N-II:N via Actinocin(9to1)), the growth is reported as 7.68% (active). `CN1CCN(c2ccc3nc(-c4ccc5nc(-c6ccc(O)cc6)[nH]c5c4)[nH]c3c2)CC1` showed a growth of 106%.
